# Experimental data taken from PubChem BioAssay (NCATS).
# Inconclusive results are not listed. Where a call stands in place of a potency, no number is given. Calls of active or inactive are those of the source. Unless noted, calls come from the whole dose curve.
# What was measured:
# [1] = Primary qHTS for inhibitors of SARS-S pseudo-typed particle cell entry (AID 1479145); note: nearly all actives have a fitted effect of over 45% in size
# [2] = Primary qHTS for Huh7 cytotoxicity: counterscreen for inhibitors of MERS-S pseudotyped particle cell entry (AID 1479147); details: outcome: dose series up to 57.1 µM unless noted
# [3] = Primary qHTS for Vero E6 cytotoxicity: counterscreen for inhibitors of SARS-S pseudo-typed particle cell entry (AID 1479150); details: outcome: dose series up to 57.1 µM unless noted
# [4] = Cytotoxicity counterscreen for inhibitors of SARS-CoV-2 cell entry (AID 1645845); note: nearly all actives have a fitted effect of over 50% in size
# Method in brief: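 HEK293-ACE2 cells (Expi293F stably expressing human ACE2) seeded overnight, then compound for 1 h plus 48 h at 37C. Viability as ATP content by luminescence; normalized to wells with cells and media-only wells.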
# [5] = tested on: CRL-7250; test: qHTS assay to identify novel small-molecules to repurpose for Merkel cell carcinoma treatment (AID 1296009; active = well fitted inhibition curve with a large enough effect; note: nearly all actives have a fitted effect of over 60% in size); details: MCC and control cell lines, CellTiter-Glo viability, 72 h; series mostly up to 92 µM
# Method in brief: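 Cells were treated for 72 hr at 37 degree celsius with compounds in 8- or 11-point dose response. Viability was read by CellTiter-Glo luminescence, normalized to no-cell (cytotoxicity) and DMSO controls.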
# [6] = qHTS for Inhibitors of the Functional Ribonucleoprotein Complex (vRNP) of Lassa (LASV) Arenavirus: Viability assay - alamar blue signal for LASV Primary Screen (AID 1347083; calls by dose curve; tested in HEK293 reporter line; note: nearly all actives have a fitted effect of over 80% in size)
# [7] = target: Nucleoprotein (Lymphocytic choriomeningitis virus (strain Armstrong)) (UniProt P09992); test: qHTS for Inhibitors of the Functional Ribonucleoprotein Complex (vRNP) of Lymphocytic Choriomeningitis Arenaviruses (LCMV): LCMV Primary Screen - GLuc reporter signal (AID 1347086); note: potency is the fitted concentration of half-maximal effect; nearly all actives have a fitted effect of over 70% in size
# Chain of Nucleoprotein (Lymphocytic choriomeningitis virus (strain Armstrong)) (P09992 whole entry, looked up): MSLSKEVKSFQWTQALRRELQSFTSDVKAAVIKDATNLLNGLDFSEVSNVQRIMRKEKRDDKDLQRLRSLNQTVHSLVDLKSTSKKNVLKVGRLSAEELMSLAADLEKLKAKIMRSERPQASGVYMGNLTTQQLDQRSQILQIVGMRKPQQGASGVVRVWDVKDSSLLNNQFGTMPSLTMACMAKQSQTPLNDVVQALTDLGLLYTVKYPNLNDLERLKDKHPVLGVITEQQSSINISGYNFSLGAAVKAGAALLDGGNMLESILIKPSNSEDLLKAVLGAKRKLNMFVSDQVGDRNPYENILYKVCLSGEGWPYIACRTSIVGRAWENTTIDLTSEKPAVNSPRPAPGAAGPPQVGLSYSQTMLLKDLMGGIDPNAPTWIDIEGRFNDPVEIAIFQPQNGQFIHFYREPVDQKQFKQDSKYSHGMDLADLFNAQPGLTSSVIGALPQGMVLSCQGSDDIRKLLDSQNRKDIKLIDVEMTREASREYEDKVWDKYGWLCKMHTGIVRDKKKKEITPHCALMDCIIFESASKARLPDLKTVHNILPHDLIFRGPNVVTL
# [8] = Primary qHTS to identify inhibitors of SARS-CoV-2 cell entry (AID 1645846); details: activity change, negative = inhibition: at 57.1 µM (top of the series) unless noted; note: nearly all actives have a fitted effect of over 45% in size
# Method in brief: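 Luminescence readout (Bright-Glo luciferase) 48 h after pseudoparticle addition. HEK293-ACE2 cells, 1500/well; compound pre-incubation 1 h; Normalized to spike PP and bald PP.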
# [9] = Confirmatory qHTS for VERO E6 Cytotoxicity Assay: Counterscreen for SARS-CoV-2 CPE Assay (AID 1508605); note: nearly all actives have a fitted effect of over 60% in size
# [10] = Confirmatory qHTS for activators (rescue) of SARS-CoV-2 Cytopathic Effect (CPE) (AID 1508606); note: nearly all actives have a fitted effect of over 70% in size; note: potency is the fitted concentration of half-maximal effect
structure (smiles),measurement,setting,value
CCc1ccc(Cc2ccc3c(c2)[C@]2(OC3)O[C@H](CO)[C@@H](O)[C@H](O)[C@H]2O)cc1,Potency,[1],inactive
same,outcome,[2],inactive
same,outcome,[3],inactive
same,Potency,[4],inactive
same,Potency,[5],inactive
CC=CCC(C)C(O)C1C(=O)NC(CC)C(=O)N(C)CC(=O)N(C)C(CC(C)C)C(=O)NC(C(C)C)C(=O)N(C)C(CC(C)C)C(=O)NC(C)C(=O)NC(C)C(=O)N(C)C(CC(C)C)C(=O)N(C)C(CC(C)C)C(=O)N(C)C(C(C)C)C(=O)N1C (stereo not given),Potency,[6],inactive
same,Potency,[7],13.7 µM (active)
same,Potency,[5],inactive
Cc1c(F)cc(C(=O)NC2CC2)cc1-c1ccc(C(=O)NCC(C)(C)C)cn1,Potency,[4],inactive
same,"activity change, negative = inhibition",[8],-35.5%
same,Potency,[5],inactive
CCC(=O)c1cc(-c2ccc(Cl)cc2)n(-c2ccc(S(N)(=O)=O)cc2)c1C,Potency,[9],inactive
same,Potency,[10],inactive
same,Potency,[5],inactive
CCc1cccc(CC)c1-n1c(C=C(C)C)c(C(=O)N2CCNCC2)cc(-c2nc(-c3ccc(C(F)(F)F)cc3)cs2)c1=O,Potency,[9],inactive
same,Potency,[10],inactive
same,Potency,[5],inactive
COCCOc1ccc(N2CCN(CCn3ncc4c3nc(N)n3nc(-c5ccco5)nc43)CC2)cc1,Potency,[4],inactive
same,"activity change, negative = inhibition",[8],-15.3%
same,Potency,[5],inactive
Cn1ncc2cc(-c3cnc(N)c(Cl)c3N3CCC4(CCNC4=O)CC3)ccc21,Potency,[10],2.82 µM (active)
same,Potency,[4],inactive
same,Potency,[5],inactive
COc1cc(S(C)(=O)=O)ccc1Nc1nc2ccc(-c3ccc(NC(=O)[C@H](C)c4ccc(F)cc4)cc3)cn2n1,Potency,[4],inactive
same,Potency,[5],inactive
CN1CCC(c2cn(C)c3ccc(OS(=O)(=O)c4c(F)cccc4F)cc23)CC1,Potency,[9],inactive
same,Potency,[10],11.2 µM (active)
same,Potency,[5],inactive
N#Cc1cccc(-c2c[nH]c3ncnc(N4CCOCC4)c23)c1,Potency,[4],inactive
same,Potency,[8],inactive
same,Potency,[5],inactive
CO[C@@H]1COCC[C@@H]1N[C@@H]1CC[C@@](C(=O)N2CCc3ncc(C(F)(F)F)cc3C2)(C(C)C)C1,Potency,[4],inactive
same,Potency,[8],inactive
same,Potency,[5],inactive
c1cc(-c2cnn3cc(-c4ccc(N5CCNCC5)cc4)cnc23)c2cccnc2c1,Potency,[4],inactive
same,Potency,[8],inactive
same,Potency,[5],inactive
CCCOc1ccn2c(C(C)=O)cc(-c3ccccc3S(C)(=O)=O)c2c1,Potency,[4],inactive
same,Potency,[8],inactive
same,Potency,[5],inactive
C=C1C[C@@]2(O)O[C@@]3(C[C@H]2C(C)C)[C@@H](C)CC[C@@H]13,Potency,[4],inactive
same,Potency,[8],inactive
same,Potency,[5],inactive
CS(=O)(=O)c1ccc(Oc2cc(F)cc(C#N)c2)c2c1[C@H](O)C(F)(F)C2,Potency,[4],inactive
same,Potency,[8],inactive
same,Potency,[5],inactive
CCS(=O)(=O)N1CCC([C@@H](C)n2c(C)c(C(=O)NCc3c(OC)cc(C)[nH]c3=O)c3ccccc32)CC1,Potency,[4],inactive
same,Potency,[8],inactive
same,Potency,[5],inactive
COc1ccccc1OCCN1CC(COc2cccc3[nH]c4ccccc4c23)OCC1=O (stereo not given),Potency,[9],inactive
same,Potency,[10],inactive
same,Potency,[5],inactive
CCNC1(C(N)=O)CCN(c2ncnc3c2nc(-c2ccccc2Cl)n3-c2ccc(Cl)cc2)CC1,Potency,[4],inactive
same,Potency,[5],inactive
O=C([C@@H](Cc1cccc(C(F)(F)F)c1)NS(=O)(=O)c1cc(F)c2c(c1)CCNC2)N1CCCC1,Potency,[4],inactive
same,Potency,[5],inactive
CCC(CC)CC1(C(=O)Nc2ccccc2SC(=O)C(C)C)CCCCC1,Potency,[4],inactive
same,"activity change, negative = inhibition",[8],-15.2%
same,Potency,[5],inactive
CCNCc1nc2c(N)nc3ccccc3c2n1CC(C)(C)O,Potency,[4],inactive
same,"activity change, negative = inhibition",[8],-33.4%
same,Potency,[5],inactive
C=C1C(=O)OC(CCCCCCCC)C1C(=O)O (stereo not given),Potency,[4],inactive
same,Potency,[5],inactive
O=C1C(c2c(O)[nH]c3ccccc23)=Nc2ccccc21,Potency,[4],inactive
same,Potency,[8],inactive
same,Potency,[5],inactive
CC[C@@](C)(Nc1ccnc(-c2c[nH]c3ncccc23)n1)C(=O)NCC(F)(F)F,Potency,[4],inactive
same,"activity change, negative = inhibition",[8],-38.3%
same,Potency,[5],inactive
CCNC(=O)CCC/C=C\C[C@@H]1[C@@H](/C=C/C(O)CCc2ccccc2)[C@@H](O)C[C@@H]1O (stereo not given in full),Potency,[4],inactive
same,Potency,[5],inactive
CCCCOc1nc(N)c2c(n1)N(Cc1cccc(CN3CCCC3)c1)CC(=O)N2,Potency,[4],inactive
same,"activity change, negative = inhibition",[8],-22.5%
same,Potency,[5],inactive
